Experimental data published in ChEMBL document CHEMBL2218924, “A broad activity screen in support of a chemogenomic map for kinase signalling research and drug discovery” (Biochem J, 2013).

What was measured:
[1] = target: T1, Serine/threonine-protein kinase TBK1 (Homo sapiens) (UniProt Q9UHD2); details: at 10 µM
T1 sequence (whole entry): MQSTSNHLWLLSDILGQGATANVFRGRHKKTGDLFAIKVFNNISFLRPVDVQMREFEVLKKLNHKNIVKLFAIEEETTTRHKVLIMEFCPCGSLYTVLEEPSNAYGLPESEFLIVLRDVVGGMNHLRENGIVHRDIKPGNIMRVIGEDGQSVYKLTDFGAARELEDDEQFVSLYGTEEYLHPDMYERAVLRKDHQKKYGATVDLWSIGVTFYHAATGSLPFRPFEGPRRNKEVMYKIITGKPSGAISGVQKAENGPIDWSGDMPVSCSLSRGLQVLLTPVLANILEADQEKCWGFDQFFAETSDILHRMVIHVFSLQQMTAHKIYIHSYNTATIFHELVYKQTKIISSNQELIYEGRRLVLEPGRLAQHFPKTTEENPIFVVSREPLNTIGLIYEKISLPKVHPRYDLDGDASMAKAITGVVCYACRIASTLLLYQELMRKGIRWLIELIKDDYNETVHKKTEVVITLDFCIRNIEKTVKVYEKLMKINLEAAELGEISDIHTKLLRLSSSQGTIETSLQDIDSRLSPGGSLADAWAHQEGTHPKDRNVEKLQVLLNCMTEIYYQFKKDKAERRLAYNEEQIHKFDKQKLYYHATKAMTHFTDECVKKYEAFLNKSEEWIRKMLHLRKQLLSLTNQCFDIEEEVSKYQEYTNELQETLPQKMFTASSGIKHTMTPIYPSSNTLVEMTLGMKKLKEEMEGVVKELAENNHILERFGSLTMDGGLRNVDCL

[2] = target: T2, TGF-beta receptor type-1 (Homo sapiens) (UniProt P36897); details: at 1 µM
T2 sequence (whole entry): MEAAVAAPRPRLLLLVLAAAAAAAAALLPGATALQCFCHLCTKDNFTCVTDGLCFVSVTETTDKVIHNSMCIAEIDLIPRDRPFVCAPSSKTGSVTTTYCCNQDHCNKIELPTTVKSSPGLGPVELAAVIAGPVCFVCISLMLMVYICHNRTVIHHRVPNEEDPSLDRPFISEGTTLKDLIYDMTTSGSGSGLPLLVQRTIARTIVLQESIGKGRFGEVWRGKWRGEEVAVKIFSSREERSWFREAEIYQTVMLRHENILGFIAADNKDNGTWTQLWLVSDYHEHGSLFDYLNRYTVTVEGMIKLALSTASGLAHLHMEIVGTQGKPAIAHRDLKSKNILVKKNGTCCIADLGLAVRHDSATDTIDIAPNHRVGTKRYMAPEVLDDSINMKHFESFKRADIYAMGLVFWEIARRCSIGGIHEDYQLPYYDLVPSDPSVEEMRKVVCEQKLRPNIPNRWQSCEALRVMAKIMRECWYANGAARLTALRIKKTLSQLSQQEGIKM

[3] = target: T2, TGF-beta receptor type-1 (Homo sapiens); details: at 10 µM
[4] = target: Insulin-like growth factor 1 receptor (Homo sapiens) (UniProt P08069); details: at 1 µM
Sequence of Insulin-like growth factor 1 receptor (Homo sapiens) (P08069 31-736 limits assumed): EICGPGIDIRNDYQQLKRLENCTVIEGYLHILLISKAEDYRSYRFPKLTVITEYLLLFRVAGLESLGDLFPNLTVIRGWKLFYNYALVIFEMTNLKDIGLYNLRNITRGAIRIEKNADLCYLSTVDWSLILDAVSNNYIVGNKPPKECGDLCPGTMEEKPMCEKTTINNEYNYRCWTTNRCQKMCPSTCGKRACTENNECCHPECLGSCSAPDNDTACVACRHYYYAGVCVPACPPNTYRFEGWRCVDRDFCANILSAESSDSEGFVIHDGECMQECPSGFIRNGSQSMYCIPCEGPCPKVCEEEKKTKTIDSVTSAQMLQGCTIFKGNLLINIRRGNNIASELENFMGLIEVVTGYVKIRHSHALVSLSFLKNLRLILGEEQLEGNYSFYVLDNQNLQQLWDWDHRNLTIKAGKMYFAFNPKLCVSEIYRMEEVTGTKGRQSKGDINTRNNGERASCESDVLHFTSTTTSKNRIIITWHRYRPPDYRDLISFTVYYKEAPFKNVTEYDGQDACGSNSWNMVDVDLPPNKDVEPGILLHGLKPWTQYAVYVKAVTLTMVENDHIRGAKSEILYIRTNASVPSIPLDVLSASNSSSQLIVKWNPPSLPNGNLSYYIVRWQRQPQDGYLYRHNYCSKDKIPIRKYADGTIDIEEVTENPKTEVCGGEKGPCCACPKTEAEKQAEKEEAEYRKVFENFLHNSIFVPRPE
Sequence of Insulin-like growth factor 1 receptor (Homo sapiens) (P08069 741-1367 limits assumed): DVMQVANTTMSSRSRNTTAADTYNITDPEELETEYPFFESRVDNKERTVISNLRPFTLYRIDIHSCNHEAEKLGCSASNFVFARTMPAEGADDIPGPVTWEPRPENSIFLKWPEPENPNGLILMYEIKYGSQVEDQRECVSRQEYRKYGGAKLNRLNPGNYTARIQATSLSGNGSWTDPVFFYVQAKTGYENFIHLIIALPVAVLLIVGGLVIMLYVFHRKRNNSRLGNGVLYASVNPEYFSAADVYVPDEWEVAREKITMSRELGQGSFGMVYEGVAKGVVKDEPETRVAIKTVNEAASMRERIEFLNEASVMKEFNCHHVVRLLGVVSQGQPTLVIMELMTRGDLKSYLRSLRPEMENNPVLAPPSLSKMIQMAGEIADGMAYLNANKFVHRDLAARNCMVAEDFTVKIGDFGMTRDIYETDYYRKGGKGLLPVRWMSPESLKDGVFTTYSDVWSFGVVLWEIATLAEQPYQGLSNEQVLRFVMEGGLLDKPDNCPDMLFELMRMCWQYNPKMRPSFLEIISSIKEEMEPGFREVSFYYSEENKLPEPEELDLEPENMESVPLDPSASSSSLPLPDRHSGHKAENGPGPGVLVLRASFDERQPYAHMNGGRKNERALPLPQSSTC

[5] = target: Insulin-like growth factor 1 receptor (Homo sapiens) (UniProt P08069); details: at 10 µM
[6] = target: T3, Inhibitor of nuclear factor kappa-B kinase subunit alpha (Homo sapiens) (UniProt O15111); details: at 1 µM
T3 sequence (whole entry): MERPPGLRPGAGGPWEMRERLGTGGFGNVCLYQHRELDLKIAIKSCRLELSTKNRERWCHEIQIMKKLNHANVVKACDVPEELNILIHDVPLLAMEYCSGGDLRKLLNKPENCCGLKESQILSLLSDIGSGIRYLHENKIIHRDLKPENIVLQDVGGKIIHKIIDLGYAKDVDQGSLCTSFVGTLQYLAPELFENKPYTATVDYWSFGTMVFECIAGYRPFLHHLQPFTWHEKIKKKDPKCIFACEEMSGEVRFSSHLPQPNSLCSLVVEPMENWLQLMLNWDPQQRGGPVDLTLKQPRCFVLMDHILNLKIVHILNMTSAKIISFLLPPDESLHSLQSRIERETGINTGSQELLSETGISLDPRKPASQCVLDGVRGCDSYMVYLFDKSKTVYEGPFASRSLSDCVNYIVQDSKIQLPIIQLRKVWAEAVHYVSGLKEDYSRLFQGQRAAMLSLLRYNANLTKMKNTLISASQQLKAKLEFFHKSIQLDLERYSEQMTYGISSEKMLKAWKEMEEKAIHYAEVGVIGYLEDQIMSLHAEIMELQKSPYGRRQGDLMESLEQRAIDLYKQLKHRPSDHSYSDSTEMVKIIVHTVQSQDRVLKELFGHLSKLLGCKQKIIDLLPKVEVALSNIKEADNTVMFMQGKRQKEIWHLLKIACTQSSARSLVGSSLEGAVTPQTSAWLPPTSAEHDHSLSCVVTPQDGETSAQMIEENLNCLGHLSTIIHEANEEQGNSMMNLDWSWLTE

[7] = target: T3, Inhibitor of nuclear factor kappa-B kinase subunit alpha (Homo sapiens); details: at 10 µM
[8] = target: T4, Inhibitor of nuclear factor kappa-B kinase subunit beta (Homo sapiens) (UniProt O14920); details: at 1 µM
T4 sequence (whole entry): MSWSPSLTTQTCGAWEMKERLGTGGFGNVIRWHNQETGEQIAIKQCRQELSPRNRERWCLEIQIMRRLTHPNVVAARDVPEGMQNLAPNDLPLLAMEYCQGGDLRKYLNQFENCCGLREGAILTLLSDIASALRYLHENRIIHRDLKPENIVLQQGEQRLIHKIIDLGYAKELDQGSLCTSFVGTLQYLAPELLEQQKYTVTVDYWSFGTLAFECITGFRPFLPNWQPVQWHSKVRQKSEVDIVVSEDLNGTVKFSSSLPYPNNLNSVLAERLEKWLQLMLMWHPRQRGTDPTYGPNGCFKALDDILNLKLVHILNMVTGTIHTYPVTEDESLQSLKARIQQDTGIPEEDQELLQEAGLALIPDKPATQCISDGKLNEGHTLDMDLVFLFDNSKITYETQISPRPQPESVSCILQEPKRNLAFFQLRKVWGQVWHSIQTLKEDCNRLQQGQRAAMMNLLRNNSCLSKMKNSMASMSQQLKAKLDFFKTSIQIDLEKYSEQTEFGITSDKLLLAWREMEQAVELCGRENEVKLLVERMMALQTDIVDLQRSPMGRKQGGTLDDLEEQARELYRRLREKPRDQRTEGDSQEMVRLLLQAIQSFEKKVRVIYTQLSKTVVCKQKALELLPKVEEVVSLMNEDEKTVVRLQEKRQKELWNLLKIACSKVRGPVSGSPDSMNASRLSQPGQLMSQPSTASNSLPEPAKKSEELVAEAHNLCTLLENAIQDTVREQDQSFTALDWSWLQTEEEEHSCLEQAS

[9] = target: T4, Inhibitor of nuclear factor kappa-B kinase subunit beta (Homo sapiens); details: at 10 µM
[10] = target: Insulin receptor (Homo sapiens) (UniProt P06213); details: at 1 µM
Sequence of Insulin receptor (Homo sapiens) (P06213 28-758 limits assumed): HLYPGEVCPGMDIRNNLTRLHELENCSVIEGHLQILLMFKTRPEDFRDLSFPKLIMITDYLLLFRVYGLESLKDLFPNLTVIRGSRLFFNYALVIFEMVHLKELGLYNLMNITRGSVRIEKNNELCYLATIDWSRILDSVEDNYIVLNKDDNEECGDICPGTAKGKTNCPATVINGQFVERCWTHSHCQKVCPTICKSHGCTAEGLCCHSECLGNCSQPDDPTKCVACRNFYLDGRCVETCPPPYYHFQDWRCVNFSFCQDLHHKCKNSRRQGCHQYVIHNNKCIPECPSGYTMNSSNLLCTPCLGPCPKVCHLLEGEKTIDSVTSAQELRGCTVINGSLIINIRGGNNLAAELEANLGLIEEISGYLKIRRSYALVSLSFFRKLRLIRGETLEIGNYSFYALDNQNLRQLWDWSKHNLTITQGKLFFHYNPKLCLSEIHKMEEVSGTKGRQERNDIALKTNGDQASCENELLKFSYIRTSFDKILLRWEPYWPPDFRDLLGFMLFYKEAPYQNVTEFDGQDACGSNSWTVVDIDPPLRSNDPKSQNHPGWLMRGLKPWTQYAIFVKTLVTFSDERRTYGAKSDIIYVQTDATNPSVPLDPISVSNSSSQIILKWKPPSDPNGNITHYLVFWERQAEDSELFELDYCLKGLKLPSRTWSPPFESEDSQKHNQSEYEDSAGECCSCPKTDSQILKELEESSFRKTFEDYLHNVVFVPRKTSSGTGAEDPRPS
Sequence of Insulin receptor (Homo sapiens) (P06213 763-1382 limits assumed): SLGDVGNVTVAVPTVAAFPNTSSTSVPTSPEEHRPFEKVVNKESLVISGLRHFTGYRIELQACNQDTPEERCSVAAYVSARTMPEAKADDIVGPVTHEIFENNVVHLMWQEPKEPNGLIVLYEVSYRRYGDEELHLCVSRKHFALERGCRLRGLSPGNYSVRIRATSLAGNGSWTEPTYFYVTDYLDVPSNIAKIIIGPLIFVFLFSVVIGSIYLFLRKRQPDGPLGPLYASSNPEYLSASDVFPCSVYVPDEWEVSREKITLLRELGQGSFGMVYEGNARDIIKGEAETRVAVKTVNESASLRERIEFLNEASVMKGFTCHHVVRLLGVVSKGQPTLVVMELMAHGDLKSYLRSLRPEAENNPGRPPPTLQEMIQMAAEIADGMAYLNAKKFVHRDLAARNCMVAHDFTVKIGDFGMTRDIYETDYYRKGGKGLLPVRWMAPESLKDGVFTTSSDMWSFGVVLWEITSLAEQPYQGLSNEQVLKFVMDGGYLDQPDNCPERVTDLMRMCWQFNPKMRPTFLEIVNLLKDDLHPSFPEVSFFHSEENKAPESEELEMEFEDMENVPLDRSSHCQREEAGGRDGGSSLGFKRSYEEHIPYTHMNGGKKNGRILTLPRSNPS

`CCN(CC)CCCCN1c2ccccc2Oc2ccc(Cl)cc21` was tested. Which residual activity [1] did it give?
Its residual activity is 82%.

What about the residual activity [2] of the same compound?
The residual activity was 84%.

What about the residual activity [3] of the same compound?
Its residual activity is 105%.

And the residual activity [4]?
Its residual activity is 107%.

What about the residual activity [5] of the same compound?
Its residual activity is 104%.

What about the residual activity [6] of the same compound?
Its residual activity is 97%.

And the residual activity [7]?
Its residual activity is 102%.

And the residual activity [8]?
The residual activity was 112%.

And the residual activity [9]?
The residual activity was 105%.

What about the residual activity [10] of the same compound?
Its residual activity is 114%.
